This passage reports growth results from PubChem BioAssay (NCI).

Compounds without any hit were thinned out: in the full panel of roughly 83,000, 20% have a hit.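 Cells were grown in 96-well plates and exposed to the test compound at a single concentration for 48 hours; results are reported as percent growth, with values below 10 considered active.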 Unmarked numbers belong to inactive results. Active and inactive are the calls of the source.

Some test systems named below: HCT-15 colon; HT29 colon; SNB-75 CNS; SNB-19 CNS; U251 CNS; PC-3 prostate; SK-MEL-5 melanoma; UACC-62 melanoma; LOX IMVI melanoma; SK-MEL-28 melanoma.
Holding throughout (assay): NCI-60 one-dose screen, 48 h (100 = growth as untreated, 0 = no growth, -100 = all killed)
Common to all, as to conditions: 10 µM unless noted

With `COc1ccc(-c2nnc(SCC(=O)Nc3ccc(C(=O)/C=C/c4ccc(Cl)cc4)cc3)n2-c2ccccc2)cc1`, the growth was 94.7% in the assay on HCT-15 colon; 99.2% with HT29 colon; 86.5% in the assay with SNB-75 CNS; 99.6% with SNB-19 CNS; 85.8% in the assay on U251 CNS; 87.9% in the assay with PC-3 prostate. Further, the growth in the assay on SK-MEL-5 melanoma is 92.1%; with UACC-62 melanoma, 83.7%; in the assay on LOX IMVI melanoma, 103%; in the assay on SK-MEL-28 melanoma it was 101%.

On to `O=C(Oc1c(Cl)c(Cl)c(Cl)c(Cl)c1Cl)C1CCCN1C(=O)OCc1ccccc1` (stereo not given), for which the growth in the assay with HCT-15 colon was 15.4%; with HT29 colon, 89.1%; in the assay with SNB-75 CNS, 36.4%; with SNB-19 CNS it was 26.2%; in the assay with U251 CNS it was 18.3%; in the assay with PC-3 prostate it was 10.7%. Also, the growth in the assay on SK-MEL-5 melanoma is 76.2%; in the assay on UACC-62 melanoma it was 75.2%; in the assay on LOX IMVI melanoma, 64.8%; with SK-MEL-28 melanoma, 99%.

In the case of `CCOC(C)(c1ccc(Cl)cc1)C1CCNCC1` (stereo not given), the growth in the assay on HCT-15 colon is 94.8%; with HT29 colon, 85.2%; in the assay on SNB-75 CNS it was 82.2%; in the assay with SNB-19 CNS, 101%; with U251 CNS, 92.4%; in the assay on PC-3 prostate, 82.6%. The growth was 102% in the assay on SK-MEL-5 melanoma, 101% in the assay on UACC-62 melanoma, 65.2% with LOX IMVI melanoma and 109% with SK-MEL-28 melanoma.

In the case of `Cc1cc(O)ccc1C1=NN(c2ccc(S(N)(=O)=O)cc2)C(=O)CC1`, the growth with HCT-15 colon is 35.2%; with HT29 colon, 11.2%; in the assay with SNB-75 CNS, 63%; in the assay on SNB-19 CNS, 82.3%; in the assay on U251 CNS, 53%; in the assay on PC-3 prostate it was 50.7%. The growth with SK-MEL-5 melanoma is 25.2%; with UACC-62 melanoma, 27.2%; in the assay with LOX IMVI melanoma it was 63%; with SK-MEL-28 melanoma, 58%.

Turning to `COc1ccc2[nH]c(O)c(/C=c3/ccc4c(c3)N=C(c3ccc(F)cc3)N=4)c2c1`, the growth in the assay on HCT-15 colon was 50.1%; in the assay with HT29 colon, 84.5%; with SNB-75 CNS it was -12.3% (active); with SNB-19 CNS, 87.1%; in the assay with U251 CNS, 42.1%; in the assay with PC-3 prostate it was 47.4%. The growth was 61.5% in the assay with SK-MEL-5 melanoma, 90.1% in the assay on UACC-62 melanoma, 16.3% in the assay with LOX IMVI melanoma and 72.7% with SK-MEL-28 melanoma.

For the compound `O=C(NO)c1ccc(NCc2csc3ccccc23)cc1`, the growth with HCT-15 colon was 39%; with HT29 colon, 79.2%; in the assay on SNB-75 CNS it was 56%; in the assay on SNB-19 CNS, 69.5%; in the assay with U251 CNS, 57.4%; in the assay with PC-3 prostate, 52.4%. In addition, the growth with SK-MEL-5 melanoma is 74.4%; with UACC-62 melanoma it was 57.8%; in the assay on LOX IMVI melanoma, 71.6%; in the assay with SK-MEL-28 melanoma, 91.2%.

On to `O=C(NNC(=S)Nc1ccccc1)c1ccc(Nc2ncnc3c2cnn3-c2cccc(Br)c2)cc1`, for which the growth in the assay on HCT-15 colon was 110%; with HT29 colon it was 105%; with SNB-75 CNS, 80%; in the assay with SNB-19 CNS it was 101%; in the assay with U251 CNS, 114%; in the assay on PC-3 prostate, 93.5%. The growth in the assay on SK-MEL-5 melanoma is 100%; in the assay on UACC-62 melanoma, 94.6%; with LOX IMVI melanoma, 97.3%; with SK-MEL-28 melanoma, 110%.

For the compound `COc1cccc(OCC(O)CN2CCN(c3ccccc3)CC2)c1` (stereo not given), the growth is 117% in the assay on HCT-15 colon; 103% in the assay with HT29 colon; 96.5% in the assay on SNB-75 CNS; 105% in the assay with SNB-19 CNS; 108% in the assay on U251 CNS; 109% with PC-3 prostate. Further, the growth in the assay on SK-MEL-5 melanoma was 108%; in the assay with UACC-62 melanoma, 94.3%; in the assay with LOX IMVI melanoma, 104%; with SK-MEL-28 melanoma, 81.4%.

On to `Oc1c(-c2cc(C(F)(F)F)[nH]n2)cc(Cl)c(OCc2ccc(Cl)cc2)c1-c1ccc(Cl)c(C(F)(F)F)c1`, for which the growth with HCT-15 colon was -11.5% (active); in the assay on HT29 colon, 6.96% (active); with SNB-75 CNS, -17.6% (active); in the assay with SNB-19 CNS it was 18.6%; in the assay on U251 CNS, 8.65% (active); in the assay with PC-3 prostate, 4.7% (active). For the same compound, the growth in the assay with SK-MEL-5 melanoma is -60.2% (active); with UACC-62 melanoma, -17.3% (active); with LOX IMVI melanoma, 1.76% (active); in the assay on SK-MEL-28 melanoma, -19.9% (active).

Turning to `O=C1OC(c2ccc(-c3ccccc3)cc2)=C/C1=C/c1c(Cl)cccc1Cl`, the growth was 83.7% with HCT-15 colon; 101% with HT29 colon; 85.1% in the assay with SNB-75 CNS; 105% in the assay with SNB-19 CNS; 102% in the assay on U251 CNS; 91.8% in the assay with PC-3 prostate. Further, the growth is 101% in the assay on SK-MEL-5 melanoma, 85.5% in the assay with UACC-62 melanoma, 103% with LOX IMVI melanoma and 101% with SK-MEL-28 melanoma.

For the compound `COc1cc2c(cc1OC)C(=O)OC2`, the growth in the assay on HCT-15 colon is 119%; in the assay with HT29 colon, 109%; in the assay on SNB-75 CNS, 78.7%; in the assay with SNB-19 CNS it was 113%; in the assay with U251 CNS, 106%; in the assay with PC-3 prostate it was 125%. Also, the growth is 99.4% in the assay with SK-MEL-5 melanoma, 97.6% in the assay on UACC-62 melanoma, 109% in the assay on LOX IMVI melanoma and 147% in the assay with SK-MEL-28 melanoma.

Take `COc1cc2cc(C(=O)Nc3ccccc3)c(N)nc2cc1OC`: the growth was 2.25% (active) with HCT-15 colon; -70.6% (active) with HT29 colon; 15.5% in the assay with SNB-75 CNS; 21.2% in the assay with SNB-19 CNS; -6.06% (active) in the assay with U251 CNS; 17.7% with PC-3 prostate. The growth was -95.1% (active) in the assay with SK-MEL-5 melanoma, -85.3% (active) in the assay on UACC-62 melanoma, -93.3% (active) in the assay with LOX IMVI melanoma and -98.3% (active) in the assay on SK-MEL-28 melanoma.

For `FC(F)(F)C1=NNC(c2ccc3ccccc3c2)=NN1`, the growth was 97.9% in the assay with HCT-15 colon; 107% in the assay on HT29 colon; 80.3% in the assay on SNB-75 CNS; 96.6% in the assay with SNB-19 CNS; 99.2% in the assay on U251 CNS; 109% in the assay with PC-3 prostate. The growth was 97.8% with SK-MEL-5 melanoma, 101% in the assay on UACC-62 melanoma, 90.5% with LOX IMVI melanoma and 112% with SK-MEL-28 melanoma.
